From PubChem BioAssay AID623866 (Sanford-Burnham Center for Chemical Genomics, 2012)
This is one part of the list. Active and inactive are the calls of the source. No rule for the calls is given here.

Each molecule was assayed against Tyrosine-protein phosphatase non-receptor type 5 (Homo sapiens) (UniProt P54829) (assay: retest of PTPN5 enzyme inhibition – biochemical, fluorescence intensity, single concentration, confirmation (AID 623866;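 also: 0% = enzyme with substrate plus DMSO and 100% = substrate without enzyme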)). Settings: recombinant STEP, OMFP fluorogenic substrate, at 20 µM, active compounds read high.
Tyrosine-protein phosphatase non-receptor type 5 (Homo sapiens), sequence (P54829 whole entry, looked up): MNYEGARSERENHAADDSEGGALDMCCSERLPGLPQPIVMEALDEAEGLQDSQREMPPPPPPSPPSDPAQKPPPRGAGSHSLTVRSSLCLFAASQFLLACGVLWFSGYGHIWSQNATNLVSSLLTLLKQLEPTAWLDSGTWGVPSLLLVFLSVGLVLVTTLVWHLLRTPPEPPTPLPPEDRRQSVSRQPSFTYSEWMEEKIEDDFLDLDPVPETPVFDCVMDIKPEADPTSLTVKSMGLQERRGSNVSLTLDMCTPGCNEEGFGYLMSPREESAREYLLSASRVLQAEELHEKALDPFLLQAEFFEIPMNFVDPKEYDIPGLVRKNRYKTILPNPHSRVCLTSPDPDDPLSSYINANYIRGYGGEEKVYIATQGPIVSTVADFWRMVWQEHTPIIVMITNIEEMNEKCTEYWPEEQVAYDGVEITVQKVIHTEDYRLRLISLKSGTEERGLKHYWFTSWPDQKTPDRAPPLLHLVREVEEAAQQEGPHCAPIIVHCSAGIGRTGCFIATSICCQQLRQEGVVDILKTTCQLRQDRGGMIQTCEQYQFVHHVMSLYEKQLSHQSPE

inhibition, inactive:
N#Cc1ccc(C(=O)Nc2cccc3cccnc23)c(F)c1 -3.4%
COc1ccc2[nH]c(=O)c(-c3noc(-c4ccc(F)cc4)n3)cc2c1 8.96%
Cc1ccccc1CC1(CO)CCCN(C(=O)c2cc(-c3ccccc3)no2)C1 (centres undefined) 0.313%
Cc1cc(C(=O)N2CCN(c3ccccn3)CC2)c(C)o1 7.4%
Cc1ccc(-c2nnc(-c3ccc(NC(=O)c4cccs4)cc3)o2)cc1 10.7%
O=C(Nc1cccnc1)c1cc2cc(Br)ccc2oc1=O 8.13%
Nc1c(Cl)cc(-c2csc(N3CCCC3c3nc4cc(Cl)c(Cl)cc4n3CCOCCO)n2)cc1Cl (centres undefined) 20.3%
O=C(CSC(=S)N1CCCCC1)c1c(F)cccc1F -5.75%
C/C=C/C(=O)Nc1ccc(N2CCN(c3ccc(C(F)(F)F)cn3)CC2)nc1 12.4%
Cc1ccc(CNC(=O)CSc2nnc3c(n2)[nH]c2ccc(F)cc23)cc1 -0.633%
Cc1ccn2c(-c3csc(Nc4ccc(C(=O)O)cc4)n3)c(C)nc2c1 -1.96%
CCc1ccc(NC(=O)CS(=O)CC(=O)NCCCc2ccccc2)cc1 (centres undefined) -4.12%
COCc1c(C(=O)N/N=C/C2CC=CCC2)nnn1-c1nonc1N (centres undefined) -1.89%
O=C(COc1cccc(F)c1)Oc1ccc(C(=O)c2ccccc2)cc1 12.2%
Cc1ccc(OCC(=O)Nc2ccc(-c3nc4ncccc4o3)cc2)cc1 23.6%
COCCN(C(=S)Nc1ccccc1OC)C1CCN(C(C)C)CC1 7.61%
CCCS(=O)(=O)N1CCCC(C(=O)NCc2ccco2)C1 (centres undefined) 1.82%

inhibition, active:
O=C(N/N=C/c1coc2ccccc2c1=O)c1cc2ccccc2o1 24.4%
O=C(N/N=C/c1cccc(Br)c1)c1ccc(N2CCCC2=O)cc1 41.4%
O=C(NN=Cc1ccccc1O)NN=Cc1ccccc1O 90.1%
Cc1ccc(S(=O)(=O)c2c[nH]c3ccc(Cl)cc3c2=O)cc1 23.8%
C/C(=N\Nc1ccc(S(N)(=O)=O)cc1[N+](=O)[O-])c1cccs1 64.7%
Cc1c(CCC(=O)O)c(=O)oc2c(C)c(OCc3ccccc3Cl)ccc12 42.7%
N#Cc1c(-c2cccs2)nc(SCC(=O)c2ccc(Br)cc2)[nH]c1=O 103%
